In the supplement of paper PMC12632987:

Target: T1, USP38, Q8NB14
T1 chain: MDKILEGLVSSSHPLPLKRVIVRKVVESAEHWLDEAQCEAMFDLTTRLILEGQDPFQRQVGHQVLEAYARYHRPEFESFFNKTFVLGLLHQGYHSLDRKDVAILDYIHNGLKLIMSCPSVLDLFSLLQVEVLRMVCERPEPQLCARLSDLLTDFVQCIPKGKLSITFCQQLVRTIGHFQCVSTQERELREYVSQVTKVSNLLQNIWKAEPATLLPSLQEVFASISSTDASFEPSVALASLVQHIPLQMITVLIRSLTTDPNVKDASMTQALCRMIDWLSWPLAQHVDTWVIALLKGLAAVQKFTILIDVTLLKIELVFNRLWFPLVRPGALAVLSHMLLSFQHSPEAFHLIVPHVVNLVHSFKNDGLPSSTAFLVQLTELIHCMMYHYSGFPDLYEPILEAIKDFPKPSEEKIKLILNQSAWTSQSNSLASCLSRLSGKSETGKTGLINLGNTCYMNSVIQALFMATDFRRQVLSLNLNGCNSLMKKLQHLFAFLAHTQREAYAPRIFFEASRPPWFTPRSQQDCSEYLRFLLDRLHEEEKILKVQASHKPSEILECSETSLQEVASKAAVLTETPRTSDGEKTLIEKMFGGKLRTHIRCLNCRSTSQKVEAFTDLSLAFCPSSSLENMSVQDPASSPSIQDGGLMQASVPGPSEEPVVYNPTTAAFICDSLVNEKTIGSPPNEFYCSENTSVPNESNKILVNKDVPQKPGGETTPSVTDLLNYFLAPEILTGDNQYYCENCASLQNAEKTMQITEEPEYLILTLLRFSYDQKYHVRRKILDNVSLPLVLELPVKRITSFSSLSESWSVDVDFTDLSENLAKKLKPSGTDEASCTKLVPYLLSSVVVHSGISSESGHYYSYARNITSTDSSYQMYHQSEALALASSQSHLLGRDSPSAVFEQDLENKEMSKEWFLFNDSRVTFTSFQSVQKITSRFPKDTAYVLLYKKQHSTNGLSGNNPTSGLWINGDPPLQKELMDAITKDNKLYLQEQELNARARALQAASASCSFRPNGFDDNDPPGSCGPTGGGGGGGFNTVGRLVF
Experiment: median log2 fold change of GCK-ALFA target abundance (FLAG IP / Myc IP barcode read proportion) (log2 ratio); each designed protein is fused to an ALFA-tag nanobody in HEK293 cells to bring the named protein to FLAG-tagged glucokinase (GCK); Myc marks an untargeted standard; higher = target protein stabilised (more abundant)
Details: target protein: 3xFLAG-MCP-GCK-ALFA reporter; HEK293 landing pad (RPLP)
Method in brief: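 Sequencing of reverse-transcribed, amplified circular RNA barcodes from anti-FLAG and anti-Myc immunoprecipitates provided the readout for an ALFA-nanobody-fused binder library recombined into HEK293 landing-pad cells. Those cells were induced with 2 μg mL^−1 doxycycline, transfected with a plasmid expressing a FLAG-tagged target and a Myc-tagged standard, and lysed after 48 h. Target abundance is the per-binder median log2 ratio of FLAG to Myc barcode read proportions. Only barcodes at a proportion of ≥10^−7 in both replicates and binders with ≥3 barcodes per replicate were kept, with a 10^−6 pseudocount added before the two replicates were pooled.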

B1: usp_38_diff_out_18_28_413 (protein)
chain: MREENRKRIEEMEKKADELIDEANEVATEGYLKYADDPSNEELLKAIRELMDAVGEAAAAVREARENIDDPEKVEEEEKRFEEAYEKAKKKIKEVKELIK
median log2 fold change: -0.0716

B2: usp_38_diff_out_18_28_414 (protein)
chain: MLEENKKKIEEMKKEADELIDKANEVMTQGYLAYADDPSNEELLKAIRELGDAVGAAAAAVREARENIENPEKVEKEKKKFEEAKKAAEEKIEEVKKLIA
median log2 fold change: 0.143

B3: usp_38_diff_out_18_28_415 (protein)
chain: MLEENRKKIEEAKKEADELIDKANKVATEGFLKYSEDPSNEELLKAVNELLDYVGKAAAAVVEMRENINDPEAVEEQLKKFKEAKEKAEKAIEEVKKLIA
median log2 fold change: 0.333

B4: usp_38_diff_out_18_28_416 (protein)
chain: MMKEIEEKIEKLEKEADELIDKATEAMTKGFLKINEDPNSEELIEAINKLSDAVGKAAHAVNLARRNKNNPEAVEKYEKEFEKAKKEAEKELKKLEELIK
median log2 fold change: -0.28

B5: usp_38_diff_out_18_28_417 (protein)
chain: MLEERRERLKEMEKEADELIDKYNEAATKGFLYYHEHPEAEEVLEAVDKLSDAVGAAAAAVNEMRENIEDEEAFKKEEEKFKEYKKEAEKYLEELEKLIA
median log2 fold change: -0.307

B6: usp_38_diff_out_18_28_419 (protein)
chain: MLEERQKKIEKLQKEADELIDKYTEAAEKGFLKYHEDPSAEEVLEAIKELSDHVGAAAAAVNEMKENIENEEKFEEELKKFKEHKKKALEALEKLKKLLA
median log2 fold change: 0.0382

B7: usp_38_diff_out_18_28_420 (protein)
chain: MKEERLKKLEELEKRADALIDEYNELATKGFLKYHDDPSATEVLEAVNKLSDAVGAAAAAVNAMKENIDNEEAFEAEYKKFEEEEAKAKEYAEELKKLIA
median log2 fold change: 0.326

B8: usp_38_diff_out_18_28_421 (protein)
chain: MREERRKRIEELEKEADELIDEYEKLAREAFLYYHENPEAEEVLEAARRLGDAVGKAAAAVNEMKENIDDEEKFEEYEEEFKRYKAEAKEYAEELKKLLA
median log2 fold change: -0.848

B9: usp_38_diff_out_18_28_422 (protein)
chain: SLAERRALIEELKKEADELIDEYTELATEAFLAYHENPDAEELLAAADALSDAVGAAAAAVREMREHLEDEAKVEAYTKEFKAQKKEAKEKAKELKKLLA
median log2 fold change: -0.0738

B10: usp_38_diff_out_18_28_424 (protein)
chain: MAAEIQARIDAAKARADALIDEVEKVSTEAFLKYSEDPSMEELLEADRKLWDAAGTAAAAVRAMREHRDDPAAVDAELAVFEKAAAEAEKLIKEIKELIK
median log2 fold change: 0.0788

B11: usp_38_diff_out_18_28_425 (protein)
chain: MREEVERRIAELEARADALIDRAEEVSTKAFLAYSEDPSSEELLKKNDELWDAVGAAAAAVREMRENRDDPEAVAREEERFREAAARAEALIKEIEKLIK
median log2 fold change: -0.0591

B12: usp_38_diff_out_18_28_426 (protein)
chain: MLEENKKKIEKAKEEADKLIDEANKVATEGFLKYSENPENEELLKKINELWDAVGKAAQAVNDMRENIEDEEAVEKNLKKFEEAKKEAEKLIEELKKLIE
median log2 fold change: 0.0382

B13: usp_38_diff_out_18_28_427 (protein)
chain: ALAANQATIEKARAEADKLIDESNKILTEAYLAYHEDPSSKELLEAAKKLSDALGKAAQAVNDMRAHRHDAAAVAKHAKEFEKAAKEAKKAIEEIKKLLK
median log2 fold change: -0.128

B14: usp_38_diff_out_18_28_428 (protein)
chain: SQEEIQKLIEENRKKTDELIDEANKVATEAYLAYHDNPEATELLEAVDKLWDALGKAAQAVNEMRENRDDPEKVKKEAAKFEEAAKKAEEYIKKIKELIA
median log2 fold change: 0.0104

B15: usp_38_diff_out_18_28_429 (protein)
chain: SMEEIKKKIEEAEKEADALIDEANEVATQGFLAYHENPEKTELLEAVNELWDALGKAAQAVNDMRENKNNPEKVEKELKKFKEAAKAAKEKIAKIKELIA
median log2 fold change: -0.434

B16: usp_38_diff_out_18_28_430 (protein)
chain: AEEEIKAKIEAAEKEMDKLIDEYVKVAEEAFLKLDESDKGEELEEAINKMADALGKAAAAVNEMRRNRDDPAAVEAELEKFKKAKKEAEEYIKKIKELLK
median log2 fold change: -0.244
